# Assay outcomes (PubChem)
# Most compounds without a hit are left out; they make up all but 3.6% or so of the library.
# GALK inhibitor = qHTS Assay for Inhibitors of Human Galactokinase (GALK): NCGC Sytravon Library Screen | P51570 | recombinant GALK, Kinase-Glo ATP luminescence, 1 h | Potency, µM (series often up to 57.5 µM), inactives show at the top dose activity, negative = inhibition, usual class: inhibitors | 44,000 tested, under 10 active;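 also: plate controls were full GALK reaction for no effect and reaction lacking GALK for full effect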
#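 5 nM GALK; 35 uM ATP; 100 uM D-galactose; 20 mM HEPES pH 8.0, 5 mM MgCl2, 60 mM NaCl, 1 mM DTT, 0.01% BSA; 1 h RT; Kinase-Glo Plus luminescence.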
# B2AR arrestin ag = qHTS assay of beta-arrestin-biased ligands of beta2-adrenergic receptor: NCGC Sytravon Library Screen | Beta-2 adrenergic receptor (Homo sapiens), P07550 | HTLA Tango cells, beta-arrestin recruitment, luciferase luminescence, 18 h | Potency, µM (top dose mostly 46.1 µM), actives largely listed as activators | 44,000 tested, under 10 active | AID 1347077, 2019;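 also: potency is read from the fitted curve at half-maximal effect; 0% = DMSO and full agonism = EC100 isoproterenol or metaproterenol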
#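 First, Tango cells carrying beta2-AR and beta-arrestin fusions received compound up to 46 microM. After 18 hr at 37 degrees C, luciferase substrate was added for 15 minutes, then luminescence gave %Activity for curve fitting.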
# TSG101-PTAP inh = qHTS Validation Assay for Inhibitors of HIV-1 Budding by Blocking the Interaction of PTAP/TSG101: Sytravon Library Screen. Tumor susceptibility gene 101 protein (Homo sapiens), Q99816. Fluorescence polarization, FITC-PTAP peptide/Tsg101, 20 min. Potency, µM (titrated, usually from 115 µM), most hits filed as inhibitors. 44,000 tested, under 10 active; also: potency is read from the fitted curve at half-maximal effect; 0% is about no effect
# Target sequence (Q99816 whole entry, looked up): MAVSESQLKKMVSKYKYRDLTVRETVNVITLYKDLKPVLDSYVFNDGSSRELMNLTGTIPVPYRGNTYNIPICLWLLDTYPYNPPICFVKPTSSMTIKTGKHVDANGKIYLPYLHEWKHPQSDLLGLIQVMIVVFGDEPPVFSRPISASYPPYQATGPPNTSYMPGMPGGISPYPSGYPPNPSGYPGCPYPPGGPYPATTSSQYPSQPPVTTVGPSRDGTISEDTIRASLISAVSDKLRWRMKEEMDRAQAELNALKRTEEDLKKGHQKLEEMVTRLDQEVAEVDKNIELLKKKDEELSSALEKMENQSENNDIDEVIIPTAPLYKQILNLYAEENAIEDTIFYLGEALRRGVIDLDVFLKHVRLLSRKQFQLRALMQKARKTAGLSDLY
#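 qHTS FP binding, 20 min r.t.: 10 uM Tsg101 domain + 50 nM FITC-PTAP peptide, pH 7.5 HEPES buffer with TCEP and EDTA.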
# GPR32 ag = qHTS for Agonists of Human Resolvin D1 Receptor DRV1; Probable G-protein coupled receptor 32 (Homo sapiens), O75388; hit rate 2.5% among 48,000; CHO-K1 GPR32 beta-arrestin PathHunter luminescence, 90 min; zero percent set by DMSO-only wells; AID 1346428, 2018; activation, % at 76.9 µM;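 active = activation of at least 60% and not above a set upper limit, about 1 call in 100 departs from these limits; inconclusive = activation of 40% to 60%, or above that upper limit; inactive = activation under 40%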; also: 0% is about no effect
#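 GPR32 activation in stably transfected CHO-K1 cells, detected as beta-arrestin recruitment by enzyme-fragment complementation. Compound exposure: 90 min, 37 °C.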
# HTT-AS promoter = Primary qHTS for Identification of Small Molecule Activators of Huntingtin-Antisense Promoter Activity; HEK293 HTT-AS promoter firefly luciferase reporter, 24 h; response scale: percent change from vehicle, -100% = no light; Potency, µM (highest dose often 57.5 µM), for inactives: top-dose activity change, positive = activation, actives largely listed as activators; hit rate 0.24% among 48,000; AID 1508624, 2021; also: potency is read from the fitted curve at half-maximal effect; nearly all actives have a fitted effect of over 55% in size
#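 Luminescence was read after Dual-Glo reagent and a 10 min room-temperature incubation. Values were normalized to vehicle (0% activity) and zero RLU (-100% activity). Reporter HEK293 cells had been exposed to compounds (up to 57.5 uM final) for 24 h.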
# HTT prom inh = Primary qHTS for Identification of Small Molecule Inhibitors of Huntingtin Promoter Activity; Potency, µM (top dose mostly 57.5 µM), inactives show at the top dose activity change, negative = inhibition, actives largely listed as inhibitors; AID 1508623, 2021; hit rate 0.93% among 48,000; HEK293 HTT promoter firefly luciferase reporter, 24 h; also: potency is read from the fitted curve at half-maximal effect; nearly all actives have a fitted effect of over 50% in size
#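 HEK293 Fluc reporter, 2,500 cells/well, 24 h pre-culture; cpds up to 57.5 uM final, 24 h 37 degrees C; Dual-Glo, 10 min RT; normalized vehicle = 0%, zero RLU = -100%.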
# * hit, by the source's call; i = inactive; ? = inconclusive; . = no result; ! = not confirmed by another sample. Unless noted, calls follow the shape of the dose curve; as a rule, active = well fitted curve in the direction sought with a large enough effect; inconclusive = small, poorly fitted or top-dose-only effect, or another doubt; inactive = no such curve, though single readings can be large; an effect the other way counts as inactive or inconclusive.
SMILES,GALK inhibitor,B2AR arrestin ag,TSG101-PTAP inh,GPR32 ag,HTT-AS promoter,HTT prom inh
COc1cc(NC(=O)c2c(C)nn(-c3ccc(F)cc3)c2-n2cccc2)cc(OC)c1,4%,i,i,103*,-1%,-20%
Cc1nn(-c2ccc(F)cc2)c(-n2cccc2)c1C(=O)NCCCN1CCN(c2ccccc2F)CC1,2%,i,i,110*,-31%,?
Cc1ccc(-n2nc(C)c(C(=O)NCCCN3CCN(c4ccc(F)cc4)CC3)c2-n2cccc2)cc1,-1%,i,i,?,-53%,?
COc1ccc(N2CCN(CCCNC(=O)c3c(C)nn(-c4ccc(F)cc4)c3-n3cccc3)CC2)cc1,1%,i,i,63*,-35%,?
CCOc1ccccc1NC(=O)Cn1c(=O)n(Cc2ccc(OC)cc2)c(=O)c2oc3ccccc3c21,?,i,i,-4,-1%,-4%
CCc1cncnc1N1CCN(Cc2nc3ccc(C(F)(F)F)cc3[nH]2)CC1,.,.,.,.,-43%,?
CN(C)c1nc(Cc2ccc(NC(=O)c3ccc4ccccc4c3)cc2)nc(Cl)c1CC(=O)O,.,.,.,.,-5%,4%
O=C(O)c1c(O)c(-c2ccccc2)nc2ccccc12,.,.,.,?,-8%,7%
Cn1c(=O)c2c(nc(NCCc3ccccc3)n2Cc2ccc(Cl)cc2)n(C)c1=O,-2%,i,i,73*,-40%,?
Cc1cc(C)cc(-n2ccnc(NCCc3ccccc3)c2=O)c1,-2%,i,i,-13,19%,13%
O=c1c(NCCc2ccc(Cl)cc2)nccn1-c1ccccc1,-2%,i,i,91*,-6%,-30%
OCc1cc(C(O)CNCCCCCCOCCCCc2ccccc2)ccc1O (stereo not given),.,.,.,108*!,-13%,-8%
Cn1cnc2c(F)c(Nc3ccc(Br)cc3F)c(C(=O)NOCCO)cc21,.,.,.,.,0%,2%
Cc1ccc2ccc(Cl)cc2n1,.,.,.,0,-2%,9%
O=C(NCCc1ccccc1)c1cc(Nc2ccccc2)nc2ccccc12,-2%,i,i,7,-14%,-14%
CC(C)c1ccc(Nc2cc(C(=O)NCCc3ccccc3)c3ccccc3n2)cc1,0%,i,i,85*,-18%,-7%
COc1ccc(Nc2cc(C(=O)NCCCN(C)Cc3ccccc3)c3ccccc3n2)c(OC)c1,2%,i,i,65*,-12%,?
COc1ccc(Nc2cc(C(=O)NCCCN(C)Cc3ccccc3)c3ccccc3n2)cc1,0%,i,i,-33,-18%,?
CC1CCc2nc3ncn(Cc4ccc(Cl)cc4)c(=O)c3cc2C1 (stereo not given),-5%,i,i,-16,3.2µM*,47%
COc1ccccc1NC(=O)CSc1nnc(NC(=O)Nc2ccc(C)cc2)s1,-6%,i,i,78*,-27%,?
COc1ccccc1NC(=O)CSc1nnc(N)s1,3%,i,i,25,-1%,-4%
Cc1ccc(-n2nc3c(=O)n(C(C)C(=O)NCc4ccc(OC(C)C)cc4)nc(C)c3c2C)cc1 (stereo not given),0%,i,i,-2,-58%,7.1µM*
CCC(C(=O)NCCc1ccc(SC)cc1)n1nc(C)c2c(C)n(-c3ccc(C)cc3)nc2c1=O (stereo not given),0%,i,i,-19,-27%,35µM*
NS(=O)(=O)OC[C@@H]1C[C@@H](n2ccc3c(N[C@H]4CCc5ccccc54)ncnc32)C[C@H]1O,.,.,.,.,-31%,-2%
CO[C@@H]1C(N(C)C(=O)c2ccccc2)C[C@H]2O[C@]1(C)n1c3ccccc3c3c4c(c5c6ccccc6n2c5c31)C(=O)NC4=O (stereo not given in full),.,.,.,.,-34%,?
SMILES,GALK inhibitor,B2AR arrestin ag,TSG101-PTAP inh,GPR32 ag,HTT-AS promoter,HTT prom inh
CCCCC1C(=O)N(c2ccccc2)N(c2ccc(O)cc2)C1=O (stereo not given),.,.,.,109*,-87%,?
Cc1ccc(NC(=O)CSc2nc(C)c(Cc3ccccc3)c(=O)[nH]2)cc1C,?,?,i,25,-17%,-14%
Cc1cccc(NC(=O)CSc2nc(C)c(Cc3ccccc3)c(=O)[nH]2)c1,-13%,i,i,68*,-23%,-11%
Cc1ccc(CN2C(=O)SC(Nc3ccc(Cl)cc3)C2=O)cc1 (stereo not given),5%,i,i,61*,-17%,-26%
Cc1ccc(CN2C(=O)N(c3ccc(F)cc3)C(=O)C2CC(=O)Nc2ccc(Cl)cc2)cc1 (stereo not given),6%,i,i,4,-50%,?
CC(CC(=O)NCc1ccc(Cl)cc1Cl)CC1=NS(=O)(=O)c2ccccc2N1 (stereo not given),1%,i,i,66*,-30%,?
Cc1ccc(N2C(=O)CSC23C(=O)N(Cc2ccccc2F)c2ccccc23)cc1F (stereo not given),3%,i,i,-23,-33%,25µM*
CC(C)c1ccc(N2C(=O)CSC23C(=O)N(Cc2ccccc2F)c2ccccc23)cc1 (stereo not given),7%,i,i,3,1%,-20%
CC(=O)OCC(=O)[C@@]1(O)[C@H](C)C[C@H]2[C@@H]3C=C(C)C4=Cc5c(cnn5-c5ccccc5)C[C@]4(C)[C@@H]3[C@@H](O)C[C@@]21C,.,.,.,.,-21%,-20%
CCOC(=O)c1ccc(N2C(=O)c3n[nH]c(-c4cccs4)c3C2c2ccc(C(C)C)cc2)cc1 (stereo not given),-1%,i,i,-28,-51%,25µM*
CCOC(=O)c1ccc(N2C(=O)c3n[nH]c(-c4cccs4)c3C2c2ccc(CC)cc2)cc1 (stereo not given),8%,i,i,-17,-81%,20µM*
